{"source": "PubChem BioAssay (NCATS)", "note": "Several values for one entry are separate records, joined by “and”; a condition that tells them apart may be missing. Identical values can stand only once. Records with an inconclusive call do not appear. Where a call stands in place of a potency, no number is given. A structure can be active in one record and inactive in another. Activity calls are given as the source filed them. The call rests on the fitted dose curve; in most records, active means well fitted inhibition curve with a large enough effect; inconclusive means small, poorly fitted or top-dose-only effect; inactive means no such curve, though single readings can be large or run the other way. Peptide text beside a SMILES is read from it. Potency means the concentration at half of the fitted maximal effect.", "data": [{"test": "qHTS assay for measurement of the activity of small molecule inhibitors on Zika virus induced Caspase-3 activity in human iPSC derived neural progenitor cells (hNPCs) (AID 1224857); further: nearly all actives have a fitted effect of over 65% in size", "conditions": "hNPCs ZIKV-induced caspase-3/7, Caspase-Glo luminescence, 6 h; series mostly up to 45.7 µM", "text": "National Center for Advancing Translational Sciences [NCATS]\nJohns Hopkins University School of Medicine\nIncrease in the Caspase-3 activity indicates an activation of apoptosis cell death pathway caused by Zika virus infection in certain types of neuronal cells including human neural progenitor cells (hNPCs), astrocytes, and astrocytoma cell line (SNB-19). This cell-based caspase-3 activity assay measures the increased caspase-3 activity in the human iPSC derived neural progenitor cells (hNPCs) after a 6-hour Zika virus infection with a luminescence readout. A decrease in the luminescence signal in this assay by small molecule treatment indicates an inhibitory effect of that small molecule on the Zika virus induced caspase-3 activity that may correlate with its effect on reduction of Zika virus caused cell death.\nThe medium for hNPCs consists of DMEM/F12, N2 supplement (ThermoFisher, Cat.# 17502048), NEAA (ThermoFisher, Cat. # 11140050), 2 ug/ml heparin, 2 uM cyclopamine, and B27 (ThermoFisher, Cat. # 17504044). A Caspase-Glo 3/7 assay kit (catalog number G8092; Promega, Madison, WI) was used to detect caspase-3 activity induced by Zika virus infection in human cells. The reagent mixture was reconstituted as described in the protocol from the manufacturer. Polystyrene tissue culture treated and PDL coated white plates were obtained from Greiner Bio-One (Monroe, NC). Cells were seeded in 384- or 1536-well assay plates and cultured at 37 C with 5% CO2 for 16 to 20 hours. The typical cell seeding density in the 1536-well plate assay is 350 cells/well in 3 ul medium for hNPCs in tissue culture treated plates. Compounds were added to cells and incubated for one hour before addition of ZIKV solution to cells (2 FFU/cell). After incubation at 37 C with 5% CO2 for 6 hours, the reagent mixture of Caspase-Glo 3/7 assay kit was added to each well, followed by incubation at room temperature for 30 minutes. The luminescence intensity of the assay plates was measured using a ViewLux plate reader (PerkinElmer). Data were normalized by using the cell-containing wells without ZIKV as a negative control (0% induction of caspase 3/7 activity) and wells containing ZIKV infected cells (Caspase-3 activity induced) as a positive control (100% induction of caspase 3 activity). The percentage inhibitions of the increased Caspase-3 activity by small molecule inhibitors were then calculated.", "values": [{"compound": "N=C(N)c1ccc2cc(OC(=O)c3ccc(N=C(N)N)cc3)ccc2c1", "Potency": "inactive"}, {"compound": "Cc1nc(-c2ccc(OCC(C)C)c(C#N)c2)sc1C(=O)O", "Potency": "5.26 µM (active) and inactive"}, {"compound": "CN(C)[C@@H](CCOc1cccc2ccccc12)c1ccccc1", "Potency": "inactive"}, {"compound": "Clc1ccc2c(N3CCN(CCCN4CCN(c5ccnc6cc(Cl)ccc56)CC4)CC3)ccnc2c1", "Potency": "inactive"}, {"compound": "Cc1cccc(C#Cc2ccccc2)n1", "Potency": "inactive and 6.31 µM (active)"}, {"compound": "O=C(CS(=O)Cc1ccco1)NCC=CCOc1cc(CN2CCCCC2)ccn1", "note": "(stereo not given)", "Potency": "inactive"}, {"compound": "O=c1ccc2ccc(O)c(O)c2o1", "Potency": "inactive"}, {"compound": "OC(CN1CCN(c2cccc(Cl)c2)CC1)C(c1ccccc1)c1ccccc1", "note": "(stereo not given)", "Potency": "inactive"}, {"compound": "Clc1ccc(C(Cn2ccnc2)OCc2ccsc2Cl)c(Cl)c1", "note": "(stereo not given)", "Potency": "inactive"}, {"compound": "CCN(CC)C(=S)SSC(=S)N(CC)CC", "Potency": "10 µM (active)"}, {"compound": "COC(=O)[C@H](Cc1ccccc1)NC(=O)[C@@H](N)CC(=O)O", "note": "(H-Asp-Phe-OMe)", "Potency": "inactive"}, {"compound": "C[C@@H](c1ncncc1F)[C@](O)(Cn1cncn1)c1ccc(F)cc1F", "Potency": "inactive"}, {"compound": "CC1Cc2ccccc2N1NC(=O)c1ccc(Cl)c(S(N)(=O)=O)c1", "note": "(stereo not given)", "Potency": "inactive"}, {"compound": "Cc1ncc([N+](=O)[O-])n1CC(C)O", "note": "(stereo not given)", "Potency": "inactive"}, {"compound": "CCCCCCCCOc1ccccc1C(=O)Nc1ccc(C(=O)OCC[N+](C)(CC)CC)cc1", "Potency": "16.6 µM (active) and inactive"}, {"compound": "CC(C)c1ccc2c(c1)c(SC(C)(C)C)c(CC(C)(C)C(=O)O)n2Cc1ccc(Cl)cc1", "Potency": "inactive"}, {"compound": "O=C1CCc2ccc(OCCCCN3CCN(c4cccc(Cl)c4Cl)CC3)cc2N1", "Potency": "inactive"}, {"compound": "O=P(O)(O)C(O)(Cn1ccnc1)P(=O)(O)O", "Potency": "inactive"}, {"compound": "CN(C)c1ccc(O)c2c1C[C@H]1C[C@H]3[C@H](N(C)C)C(=O)C(C(N)=O)=C(O)[C@@]3(O)C(=O)C1=C2O", "Potency": "inactive"}, {"compound": "O=C1NC(=O)C(c2ccccc2[N+](=O)[O-])=C1Nc1ccc(O)c(Cl)c1", "Potency": "20.9 µM (active)"}, {"compound": "O=C(NCC1CCCCN1)c1cc(OCC(F)(F)F)ccc1OCC(F)(F)F", "note": "(stereo not given)", "Potency": "inactive"}, {"compound": "COCCCN1CCC(NC(=O)c2cc(Cl)c(N)c3c2OCC3)CC1", "Potency": "inactive"}, {"compound": "CCOC(=O)c1c(C)n(C)c2ccc(O)cc12", "Potency": "inactive"}, {"compound": "NCCCCNCCCN", "Potency": "inactive"}, {"compound": "Cc1ccc(NC(=O)c2ccc(CN3CCN(C)CC3)cc2)cc1Nc1nccc(-c2cccnc2)n1", "Potency": "inactive"}, {"compound": "NNc1nncc2ccccc12", "Potency": "inactive"}, {"compound": "CNC[C@@H](O)[C@@H](O)[C@H](O)[C@H](O)CO", "Potency": "inactive"}, {"compound": "Nc1nc(Cl)nc2c1ncn2[C@H]1C[C@H](O)[C@@H](CO)O1", "Potency": "inactive"}, {"compound": "C=CCc1cc(OC)c(O)c(C(=O)NCCO)c1", "Potency": "inactive"}, {"compound": "CCCc1cc(=O)[nH]c(=S)[nH]1", "Potency": "inactive"}, {"compound": "O=c1oc2cc(O)ccc2s1", "Potency": "11.8 µM (active)"}, {"compound": "Clc1ccc(C(Cn2ccnc2)OCc2ccc(Sc3ccccc3)cc2)c(Cl)c1", "note": "(stereo not given)", "Potency": "inactive"}, {"compound": "O=C(O)c1cc(=O)c2c(OCC(O)COc3cccc4oc(C(=O)O)cc(=O)c34)cccc2o1", "Potency": "inactive"}, {"compound": "CC(C)C[C@H](NC(=O)[C@H](Cc1ccccc1)NC(=O)c1cnccn1)B(O)O", "Potency": "inactive"}, {"compound": "Cc1cccc(C)c1OCC(=O)N[C@@H](Cc1ccccc1)[C@@H](O)C[C@H](Cc1ccccc1)NC(=O)[C@H](C(C)C)N1CCCNC1=O", "Potency": "inactive"}, {"compound": "COC1=C(OC)C(=O)C(CCCCCCCCCCO)=C(C)C1=O", "Potency": "inactive"}, {"compound": "NS(=O)(=O)c1cc(C(=O)O)c(NCc2ccco2)cc1Cl", "Potency": "inactive"}, {"compound": "Cc1cc(=O)c2c(O)c3c(O)cc(=O)c4c3c3c(cc(O)c1c23)C(C)(C)C=4O", "Potency": "inactive"}, {"compound": "CCc1nc(N)nc(N)c1-c1ccc(Cl)cc1", "Potency": "inactive"}, {"compound": "CC(=O)O[C@H]1C(=O)[C@@]2(C)C([C@H](OC(=O)c3ccccc3)[C@]3(O)C[C@H](OC(=O)[C@H](O)[C@@H](NC(=O)c4ccccc4)c4ccccc4)C(C)=C1C3(C)C)[C@]1(OC(C)=O)CO[C@@H]1C[C@@H]2O", "note": "(stereo not given in full)", "Potency": "inactive"}]}]}
